Values joined by “and” are separate entries in the source; they are usually repeats but may differ in a detail not shown here. Equal values may be shown once. Results filed as inconclusive are left out. Entries that show only a call come without a potency. Active and inactive are the calls of the source. Unless noted, calls come from the whole dose curve; as a rule, active = well fitted curve in the direction sought with a large enough effect in the repeat runs; inconclusive = weak or mixed curves; inactive = no such curve, though single readings can be large; an effect the other way counts as inactive or inconclusive.
Experiments:
[1] = qHTS assay for small molecule agonists of the p53 signaling pathway (AID 651631; calls by dose curve; note: nearly all actives have a fitted effect of over 15% in size; note: potency is the fitted concentration of half-maximal effect)
Method in brief: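 Beta-lactamase reporter activity under p53 response elements was quantified in HCT-116 cells by FRET fluorescence, following 16 h incubation with test compounds at 37 °C and 2 h substrate development at room temperature.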

[2] = qHTS assay for small molecules that induce genotoxicity in human embryonic kidney cells expressing luciferase-tagged ATAD5 (AID 651632); note: nearly all actives have a fitted effect of over 15% in size
Method in brief: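 Cells were seeded at 2,000 per well, dosed with compound, and incubated 16 hr at 37C in 5% CO2. Luciferase activity was then quantified after a 30 min room-temperature incubation with Amplite.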

[3] = qHTS assay for small molecule agonists of the p53 signaling pathway - cell viability (AID 651633; calls by dose curve; note: nearly all actives have a fitted effect of over 30% in size; note: potency is the fitted concentration of half-maximal effect)
Method in brief: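 p53RE-bla cells, seeded at 4,000 per well and rested 5 h at 37 C/5% CO2, received compounds in DMSO for 16 h at 37 C. CellTiter-Glo was then added, and luminescence was read after 30 min at room temperature to gauge cytotoxicity.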

[4] = qHTS assay for small molecule disruptors of the mitochondrial membrane potential - cell viability (AID 720634; calls by dose curve;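 note: human HepG2 liver cancer cells; series mostly up to about 83 µM; nearly all actives have a fitted effect of over 20% in size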)
Method in brief: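 Cytotoxicity was measured by ATP quantitation in HepG2 wells that had first been treated with compound for 1 hr and stained with m-MPI dye; CellTiter-Glo incubation was 30 min at room temperature.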

[5] = qHTS assay for small molecule disruptors of the mitochondrial membrane potential (AID 720635)
Method in brief: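 HepG2 cells (2,000/well) attached overnight at 37C, then took compound for 1 hr at 37C, 5% CO2. Mito-MPS dye was added for 30 min; fluorescence was read at 490/535 nm (monomers) and 540/590 nm (aggregates).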

[6] = qHTS assay to test for compound auto fluorescence at 590 nm (red) in HepG2 cells (AID 720674)
Method in brief: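 Compound auto-fluorescence is scored relative to Rose Bengal sodium, measured at 540/590 nm in live HepG2 cultures after 1 hr compound contact (37 C, 5% CO2).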

[7] = qHTS assay to test for compound auto fluorescence at 535 nm (green) in HepG2 cells (AID 720675)
[8] = qHTS assay to test for compound auto fluorescence at 460 nm (blue) in HEK293 cells (AID 720678)
Method in brief: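 Cells were seeded and left to adhere for 4-5 hr at 37C. Compounds were then pin-transferred. After an overnight incubation at 37C under 5% CO2, intrinsic fluorescence at 405/460 nm was measured and referenced to triamterene.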

[9] = qHTS assay to test for compound auto fluorescence at 590 nm (red) in HEK293 cells (AID 720679)
Method in brief: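 Each well held 2,000 HEK293 cells in medium containing 10% dialyzed FBS. Following 4-5 hr attachment at 37C, 23 nL test compound or DMSO was added; plates sat overnight, and red fluorescence (540/590nm) was recorded.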

[10] = qHTS assay for small molecules that induce genotoxicity in human embryonic kidney cells expressing luciferase-tagged ATAD5 - cell viability (AID 651634; calls by dose curve; note: nearly all actives have a fitted effect of over 25% in size; note: potency is the fitted concentration of half-maximal effect)
Method in brief: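 Cells (HEK293T, luciferase-tagged ATAD5) are seeded at 2,000 per well, dosed with compound or DMSO vehicle, and incubated 15.5 hr at 37C and 5% CO2. CellTiter-Fluor is added for 30 min before fluorescence is measured.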

Nc1cc(Cl)c(NC2=NCCN2)c(Cl)c1
Potency [1]: inactive | Potency [2]: inactive | Potency [3]: inactive | Potency [4]: inactive | Potency [5]: inactive | outcome [6]: inactive | Potency [7]: inactive | Potency [8]: inactive | outcome [9]: inactive

Cc1cc(C(=O)NCCc2ccc(S(=O)(=O)NC(=O)NN3CCCCCC3)cc2)no1
Potency [1]: inactive | Potency [2]: inactive | Potency [3]: inactive | Potency [10]: inactive | Potency [4]: inactive | Potency [5]: inactive | outcome [6]: inactive | Potency [7]: inactive | Potency [8]: inactive | outcome [9]: inactive

O=P(O)(O)OP(=O)(O)OP(=O)(O)O
Potency [1]: inactive | Potency [2]: inactive | Potency [3]: inactive | Potency [4]: inactive | Potency [5]: inactive | outcome [6]: inactive | Potency [7]: inactive | Potency [8]: inactive | outcome [9]: inactive

O=C1C2CC3CC1CC(O)(C3)C2
Potency [1]: inactive | Potency [2]: inactive | Potency [3]: inactive | Potency [4]: inactive | Potency [5]: inactive | outcome [6]: inactive | Potency [7]: inactive | Potency [8]: inactive | outcome [9]: inactive

O=C(O)Cc1nn(Cc2ccc(Br)cc2F)c(=O)c2ccccc12
Potency [1]: inactive | Potency [2]: inactive | Potency [3]: inactive | Potency [4]: inactive | Potency [5]: inactive | outcome [6]: inactive | Potency [7]: inactive | Potency [8]: inactive | outcome [9]: inactive

O=C(O)[C@@H]1C[C@H](CP(=O)(O)O)CCN1
Potency [1]: inactive | Potency [2]: inactive | Potency [3]: inactive | Potency [4]: inactive | Potency [5]: inactive | outcome [6]: inactive | Potency [7]: inactive | Potency [8]: inactive | outcome [9]: inactive

NCCCC(=O)O
Potency [1]: inactive | Potency [2]: inactive | Potency [3]: inactive | Potency [10]: inactive | Potency [4]: inactive | Potency [5]: inactive | outcome [6]: inactive | Potency [7]: inactive | Potency [8]: inactive | outcome [9]: inactive

CC(=O)O[C@H]1C[C@@H]2CC[C@@H]3[C@H](CC[C@@]4(C)[C@H]3C[C@H]([N+]3(C)CCCCC3)[C@@H]4OC(C)=O)[C@@]2(C)C[C@@H]1[N+]1(C)CCCCC1
Potency [1]: inactive | Potency [2]: inactive | Potency [3]: inactive | Potency [10]: inactive | Potency [4]: inactive | outcome [6]: inactive | Potency [7]: inactive | Potency [8]: inactive | outcome [9]: inactive

CCCOC(=O)c1ccc(O)cc1
Potency [1]: inactive | Potency [2]: inactive | Potency [3]: inactive | Potency [10]: inactive | outcome [6]: inactive | Potency [7]: inactive | Potency [8]: inactive | outcome [9]: inactive

CN=C(N)NCCC[C@H](N)C(=O)O
Potency [1]: inactive | Potency [2]: inactive | Potency [3]: inactive | Potency [10]: inactive | Potency [4]: inactive | Potency [5]: inactive | outcome [6]: inactive | Potency [7]: inactive | Potency [8]: inactive | outcome [9]: inactive

Cc1cc(Br)ccc1NC(=O)CCl
Potency [1]: 8.63 µM (active) | Potency [2]: inactive | Potency [3]: 43.3 µM (active) | Potency [10]: 54.5 µM (active) | Potency [4]: inactive | outcome [6]: inactive | Potency [7]: inactive | Potency [8]: inactive | outcome [9]: inactive

CCOc1ccc(S(=O)(=O)O)c2cccnc12
Potency [1]: inactive | Potency [2]: inactive | Potency [3]: inactive | Potency [4]: inactive | Potency [5]: inactive | outcome [6]: inactive | Potency [7]: inactive | Potency [8]: inactive | outcome [9]: inactive

O=C[C@H](O)[C@@H](O)[C@@H](O)[C@H](O)CO
Potency [1]: inactive | Potency [2]: inactive | Potency [3]: inactive | Potency [10]: inactive | Potency [4]: inactive | outcome [6]: inactive | Potency [7]: inactive | Potency [8]: inactive | outcome [9]: inactive

CO/N=C(\C(=O)N[C@@H]1C(=O)N2C(C(=O)O)=C(C[N+]3(C)CCCC3)CS[C@H]12)c1csc(N)n1
Potency [1]: inactive | Potency [2]: inactive | Potency [3]: inactive | Potency [4]: inactive | Potency [5]: inactive | outcome [6]: inactive | Potency [7]: inactive | Potency [8]: inactive | outcome [9]: inactive

O=C(O)/C=C/C(=O)Nc1ccc(S(=O)(=O)Nc2nccs2)cc1
Potency [1]: inactive | Potency [2]: inactive | Potency [10]: inactive | Potency [4]: inactive | Potency [5]: inactive | outcome [6]: inactive | Potency [7]: inactive | Potency [8]: inactive | outcome [9]: inactive

CCC(=O)OC(OP(=O)(CCCCc1ccccc1)CC(=O)N1C[C@H](C2CCCCC2)C[C@H]1C(=O)O)C(C)C (some centres not stated)
Potency [2]: inactive | Potency [3]: inactive | Potency [10]: inactive | Potency [4]: inactive | Potency [5]: inactive | outcome [6]: inactive | Potency [7]: inactive | Potency [8]: inactive | outcome [9]: inactive

O=C1c2ccccc2CN2C(=O)c3ccccc3CN12
Potency [1]: inactive | Potency [2]: inactive | Potency [3]: inactive | Potency [4]: inactive | Potency [5]: inactive | outcome [6]: inactive | Potency [7]: inactive | Potency [8]: inactive | outcome [9]: inactive

CCOC(=O)[C@H](CCc1ccccc1)N[C@@H](C)C(=O)N1[C@H](C(=O)O)C[C@H]2CCCC[C@@H]21
Potency [1]: inactive | Potency [2]: inactive | Potency [10]: inactive | Potency [4]: inactive | Potency [5]: inactive | outcome [6]: inactive | Potency [7]: inactive | Potency [8]: inactive | outcome [9]: inactive

CCCCCN=C(N)N/N=C/c1c[nH]c2ccc(OC)cc12
Potency [1]: inactive | Potency [2]: inactive | Potency [10]: inactive | Potency [4]: inactive | Potency [5]: inactive | outcome [6]: inactive | Potency [7]: inactive | Potency [8]: inactive | outcome [9]: inactive

CN[C@@H]1[C@@H](O[C@H]2O[C@H](CO)[C@@H](N)[C@H](O)[C@H]2O)O[C@H]2C[C@@H](N)[C@@H](O[C@H]3[C@H](O)[C@@H](O)[C@H](N)C[C@@H]3N)O[C@@H]2[C@@H]1O
Potency [1]: inactive | Potency [2]: inactive | Potency [10]: inactive | Potency [4]: inactive | outcome [6]: inactive | Potency [7]: inactive | Potency [8]: inactive | outcome [9]: inactive

COc1cc([C@@H]2c3cc4c(cc3[C@@H](O[C@@H]3O[C@@H]5CO[C@@H](C)O[C@H]5[C@H](O)[C@H]3O)[C@H]3COC(=O)[C@H]23)OCO4)cc(OC)c1O
Potency [1]: 1.88 µM (active) and 761 nM (active) | Potency [2]: inactive | Potency [3]: inactive | Potency [4]: inactive | outcome [6]: inactive | Potency [7]: inactive | Potency [8]: inactive | outcome [9]: inactive

CCN1CCCC1CNC(=O)c1cc(S(=O)(=O)CC)ccc1OC (configuration not stated)
Potency [1]: inactive | Potency [2]: inactive | Potency [10]: inactive | Potency [4]: inactive | Potency [5]: inactive | outcome [6]: inactive | Potency [7]: inactive | Potency [8]: inactive | outcome [9]: inactive

CCOC(=O)Cc1ccc(-c2ccccc2)cc1
Potency [1]: inactive | Potency [2]: inactive | Potency [3]: inactive | Potency [4]: inactive | Potency [5]: inactive | outcome [6]: inactive | Potency [7]: inactive | Potency [8]: inactive | outcome [9]: inactive
